BoNT A protease = BoNT/A light chain protease inhibitors, primary screen, biochemical, flow cytometry, MLPCN library | Botulinum neurotoxin type A light chain protease (Clostridium botulinum A str. ATCC 3502) | multiplex microsphere protease substrate cleavage | inhibition, % at 10 µM | actives 0.17% (n = 360,000) | AID 588499, 2011
BoNT F protease = BoNT/F light chain protease inhibitors, primary screen, biochemical, flow cytometry, MLPCN library | Botulinum neurotoxin type F light chain protease (Clostridium botulinum) | Multiplex microsphere protease cleavage assay | inhibition, % at 10 µM | actives 0.22% (n = 360,000) | AID 588497, 2011; in the data active means inhibition above about 35%, passing the limit was not always enough; inconclusive means no clear call, values can overlap the other calls
Anthrax LF prot = Bacillus anthracis LF protease inhibitors, primary screen, biochemical, multiplex microsphere, MLPCN library. actives 0.12% (n = 360,000). Lethal factor (Bacillus anthracis), P15917. multiplex microsphere protease cleavage assay. inhibition, % at 10 µM. AID 588501, 2011
Target sequence (P15917 whole entry, looked up): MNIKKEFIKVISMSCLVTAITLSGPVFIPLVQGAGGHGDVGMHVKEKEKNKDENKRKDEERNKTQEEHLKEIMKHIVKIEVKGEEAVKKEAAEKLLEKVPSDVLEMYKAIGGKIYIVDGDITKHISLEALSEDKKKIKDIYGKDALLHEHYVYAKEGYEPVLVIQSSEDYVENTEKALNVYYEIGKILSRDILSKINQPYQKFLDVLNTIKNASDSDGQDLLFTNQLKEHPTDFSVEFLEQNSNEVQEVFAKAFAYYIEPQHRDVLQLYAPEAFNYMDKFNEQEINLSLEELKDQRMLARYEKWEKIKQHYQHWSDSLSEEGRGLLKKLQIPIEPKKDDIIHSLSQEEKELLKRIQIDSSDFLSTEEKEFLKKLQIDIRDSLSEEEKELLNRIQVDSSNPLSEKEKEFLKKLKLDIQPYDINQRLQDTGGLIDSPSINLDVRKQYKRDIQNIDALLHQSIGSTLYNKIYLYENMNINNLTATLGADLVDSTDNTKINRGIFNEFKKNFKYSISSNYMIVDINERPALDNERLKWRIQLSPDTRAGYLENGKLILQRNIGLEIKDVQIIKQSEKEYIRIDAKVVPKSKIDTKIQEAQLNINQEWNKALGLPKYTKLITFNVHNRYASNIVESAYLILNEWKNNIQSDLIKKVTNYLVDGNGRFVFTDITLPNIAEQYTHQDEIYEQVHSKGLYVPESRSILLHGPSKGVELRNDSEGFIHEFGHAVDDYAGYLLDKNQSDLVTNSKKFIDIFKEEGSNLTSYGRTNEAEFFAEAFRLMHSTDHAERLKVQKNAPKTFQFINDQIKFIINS
Autofluor counter = counter-screen for toxin protease inhibitors: compound fluorescence | compound autofluorescence counterscreen, microsphere flow cytometry; stronger effect = higher value | actives 3.1% (n = 360,000) | AID 624483 | fluorescence intensity (concentration not given with the values); in the data active means fluorescence intensity above about 16000; inconclusive means no clear call, values can overlap the other calls
Numbers stand for hits; – = inactive; ? = inconclusive. A selection: hits, their analogues and other compounds. The true share with any hit is near 3.5%. Unless noted, no stated cut-off is given here; in the data, active means inhibition above about 30%; inconclusive means no clear call, values can overlap the other calls; inactive means below that.

SMILES	BoNT A protease	BoNT F protease	Anthrax LF prot	Autofluor counter
O=C(CNC(=O)c1ccco1)OCC(=O)c1ccc2c(c1)CCCC2	–	–	–	17018
COc1cccc(-c2nnc3sc(-c4ccccc4)nn23)c1	?	–	–	20646
CCOC(=O)C1=C(C)C(c2ccccc2)NC(=S)N1 (centres undefined)	–	–	–	18384
CC1CN/C(=C\C(=O)c2ccc(Cl)cc2)C(=O)N1 (centres undefined)	?	–	–	24766
O=C(c1cc2cc([N+](=O)[O-])ccc2oc1=O)N1CCN(c2ncccn2)CC1	–	37.8	–	–
COc1ccc(N(CC(=O)Nc2ccccc2C(=O)NCc2ccco2)S(C)(=O)=O)cc1	–	–	–	22786
COc1ccc(-c2c[n+]3c4n2CCCCC4=C(c2ccc(Br)cc2)C3)cc1	?	–	–	22490
O=S(=O)(c1cccc(-c2nnc(-c3cccnc3)o2)c1)N1CCCCC1	?	–	–	19643
CCOC(=O)c1ccc(NS(=O)(=O)c2cc(-c3nnnn3CC)ccc2OC)cc1	?	–	–	19076
COc1ccc(-n2nc(C(=O)NCC(=O)NCc3ccco3)c3ccccc3c2=O)cc1	–	–	–	–
CCOC(=O)c1cc(-c2ccc(C)cc2)n(CCC(=O)NCCN(C)C)c1C	–	–	–	22889
CCCCN1CC(N(C)CCN(C)C)CS1(=O)=O (centres undefined)	–	–	–	–
Nc1c(N(CCC2=CCCCC2)C(=O)Cc2ccc(F)cc2)c(=O)[nH]c(=O)n1Cc1ccccc1	–	–	–	–
CSc1ccccc1C(=O)Nc1ccc(C)c(C)c1	?	–	–	16135
C=CCN1C(=O)C2(OCCO2)c2cc(C)ccc21	–	–	–	–
O=C1CSC(c2cn(-c3ccccc3)nc2-c2cc3ccccc3o2)N1Cc1ccccc1 (centres undefined)	–	–	–	–
CC(=O)c1ccc(NC(=O)c2ccn[nH]2)cc1	–	–	–	22226
Cc1cc2cc(CNC(=O)c3cccc([N+](=O)[O-])c3)ccc2n1C	–	–	–	–
CN(Cc1ccccc1)/C(=N/O)c1cccc(Cl)c1	–	–	–	–
O=C(NCCO)C1(c2ccc(Cl)cc2)CCCC1	–	–	–	24150
CCN(CC)S(=O)(=O)c1ccc(C(=O)NCc2n[nH]c(=S)n2Cc2ccccc2)cc1	–	–	–	21413
CC(=NCC1CCCO1)c1c(O)n(C2CCCCC2)c(=O)[nH]c1=O (centres undefined)	–	–	–	–
COCCn1c(=S)[nH]c2cc(C(=O)N3CCN(c4ccccc4OC)CC3)ccc2c1=O	?	–	–	22207
CC1CN(C(=O)CN2C(=O)NC3(CCCCCC3)C2=O)CC(C)O1 (centres undefined)	–	–	–	24732
O=C(NNC(=O)C1CCCO1)c1ccc(Cl)cc1 (centres undefined)	–	37	–	–
SMILES	BoNT A protease	BoNT F protease	Anthrax LF prot	Autofluor counter
Cn1c(=O)oc2cc(S(=O)(=O)NC3CCCCCCC3)ccc21	–	–	–	16482
CCN(CCNC(=O)C1CCN(Cc2nc(-c3cccc(Cl)c3)oc2C)CC1)c1ccccc1	–	–	–	20469
N#Cc1c(N)nc2c(c1-c1ccccc1)CCCC2	?	–	–	21448
COCC(=O)Nc1ccc2c(c1)[C@@H]1C[C@H](CC(=O)OC)O[C@H](CO)[C@@H]1O2	–	–	–	–
CCCCC(c1nc2ccccc2[nH]1)n1c(-c2ccccc2)nc2cc(C)c(C)cc21 (centres undefined)	–	–	–	–
CN(CCc1ccccn1)C(=O)CCC1CCCN(C(=O)c2cccc(N(C)C)c2)C1 (centres undefined)	–	–	–	–
Cc1nc(C)c(-c2ccc(SCC(=O)Nc3cccc(Cl)c3C)nn2)s1	–	–	–	–
CCOC(=O)c1c(C)c(C(=O)NC2CCCCCC2)c(C)n1C	?	–	–	21622
COc1ccc(S(=O)(=O)N2CCC(NC(=O)Nc3ccc(C)cc3)CC2)cc1	?	–	–	20464
Cc1ccc(C(=O)Nc2ccc(F)cc2)cc1NC1=NC2CS(=O)(=O)CC2S1 (centres undefined)	–	–	–	–
CC(=O)Nc1ccccc1NC(=O)C(F)(F)F	–	–	–	16513
COc1cc2c(cc1OC)[C@@H](Cc1ccc(OCCC#N)cc1)N(C)CC2	–	40	–	–
CC1(C)Cc2c(C#N)c(N)sc(=S)c2CO1	–	–	–	–
CC(=O)Nc1cc2nc(C)n(Cc3ccc([N+](=O)[O-])cc3)c2nc1C	–	?	–	–
Cc1ccc2c(c1)N(C(=O)CCC(=O)N1CCC(C(N)=O)CC1)CCO2	–	–	–	–
O=C(CSc1nnc2scc(-c3ccccc3)n12)NCc1ccco1	–	–	–	–
Cc1ccc(/C=C/C(=O)O)cc1S(=O)(=O)NCc1ccco1	–	–	–	–
O=c1cc(/C=C/c2ccccc2)oc2ccccc12	?	–	–	22100
N#Cc1cnn2c(-c3cccc([N+](=O)[O-])c3)ccnc12	–	–	–	–
Cc1cc(N/C(=N\S(=O)(=O)c2ccc(F)cc2F)c2ccccc2)no1	–	–	–	17822
COc1cccc(C(=O)N(Cc2cc3cc(C)ccc3[nH]c2=O)CC2CCCO2)c1 (centres undefined)	?	?	–	?
O=C(NCc1cccnc1)Nc1cccc(NC(=O)NCc2cccnc2)c1	–	–	–	27382
CCOc1ccc(N(C)S(=O)(=O)c2c[nH]c(C(=O)OC)c2)cc1	–	–	–	–
Cn1c(C(O)c2ccccc2F)nc(Cl)c1Cl (centres undefined)	–	–	–	22133
CCN(CC)S(=O)(=O)c1cc(NC(=O)Cn2cnc3ccccc3c2=O)ccc1C	–	–	–	16361
SMILES	BoNT A protease	BoNT F protease	Anthrax LF prot	Autofluor counter
CC(C)(C)c1cnnn1-c1ccc(NC(=O)c2ccc3c(c2)OCO3)cc1	–	–	–	23470
Cc1ccc2ncc(NC(=O)c3ccc(F)cc3)c(=O)n2c1	–	–	–	–
O=C(c1ccccc1F)N1CCCC(C(=O)N2CCc3ccccc3C2)C1 (centres undefined)	–	–	–	–
CN1CCN(c2nc3c(c(=O)[nH]c(=O)n3C)n2CCSc2nc3ccccc3s2)CC1	–	–	–	–
CCOc1cccc(C(=O)NC(=S)Nc2ccc(Cl)cc2C(=O)O)c1	–	–	–	–
CCOC(=O)N1CCN(C(=O)CN(C)S(=O)(=O)c2ccc(Cl)cc2)CC1	–	–	–	–
CCCCN(c1ccccc1)S(=O)(=O)c1ccc2c(c1)CCN2C(=O)CCC(=O)O	–	–	–	22207
COCCN(CC1CCCN(C2Cc3ccccc3C2)C1)C(=O)CCC(N)=O (centres undefined)	–	–	–	–
Cc1noc(C)c1CSCC(=O)OCc1nc2ccccc2c(=O)n1CC#N	–	–	–	21620
CCOc1ccccc1NC(=O)c1cc(=O)[nH]c2ccc(S(=O)(=O)N3CCOCC3)cc12	–	–	–	–
Cc1cccc(NC(=O)c2cccc3c2C(=O)c2ccccc2-3)c1	–	–	–	23188
COC(=O)c1sc(N)c(C(=O)OC)c1COC(=O)c1c(C)noc1C	–	–	–	20148
Cc1cc(/C=C2/C(=O)N(C)C(=S)N2C)c(C)n1C1CC1	–	–	–	–
CCN(CC)S(=O)(=O)c1ccc(C(=O)Nc2ccc(Cc3ccncc3)cc2)cc1	–	–	–	–
